Values joined by “and” are separate entries in the source; they are usually repeats but may differ in a detail not shown here. Identical values can stand only once. About 79,000 compounds went through this panel and 15% of them were active in at least one assay; those are over-represented in the sample as a whole. Unmarked numbers belong to inactive results. Active and inactive are the calls of the source. No stated cut-off is given here; in the data, active means growth inhibition above about 70%; inactive means the rest.
Experiment: NCI Yeast Anticancer Drug Screen. Data for the sgs1 mgt1 strain (AID 161);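 further: 0% = growth of cultures given vehicle only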
Settings: S. cerevisiae sgs1 mgt1 strain, at 50.0 µM, stronger effect = higher value
Procedure, shortened: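 This yeast growth screen uses a strain with defined DNA-repair lesions; compound-treated growth is compared with vehicle-treated growth.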

Compound	growth inhibition
CCOC(=O)c1ccc([N+](=O)[O-])o1	66.1%
O=C(NCCc1c(-c2ccccc2)[nH]c2ccccc12)C(F)(F)F	79.5% (active)
c1cc[c]([Sn]([NH]c2ncnc3[nH]cnc23)([NH]c2ncnc3[nH]cnc23)[c]2ccccc2)cc1	58.3%
CCCCN(CCCC)CCC(O)(c1ccc(OC)c2ccccc12)C(O)(CCN(CCCC)CCCC)c1ccc(OC)c2ccccc12 (centres undefined)	99.6% (active)
CC(C)(C)c1ccc(OC(=O)Nc2ccc(Cl)cc2[N+](=O)[O-])c(Br)c1	68.5%
CC(=O)Nc1cccc2cc(O)ccc12	-2.2% and -3.8% and 10.3%
COC(=O)CCC(NC(=S)N/N=C/c1ccccn1)C(=O)OC (centres undefined)	57.4%
O=C(Nc1ccccc1)OCCc1ccc(Br)cc1	14.4%
CC1=CC(O)C2CC1C2(C)C (centres undefined)	-12.6% and 3.35% and -8.95%
Cc1[nH]c2ccccc2c1/C=C1\C(=O)C2CCC1C2 (centres undefined)	71.3% (active)
O=[N+]([O-])c1ccc2c(c1)OCO2	69.7%
CC(CO)[C@H]1OC(=O)C=C2[C@@]13O[C@@H]3[C@H]1OC(=O)[C@@]3(C)[C@H]4O[C@H]4C[C@@]2(C)[C@@H]13 (some centres undefined)	88.2% (active)
Cc1cc(C)nc(/C=C/c2ccc(/C=C/c3cc(C)cc(C)n3)cc2)c1	11.9%
O=C1C=CC(=O)N1c1cccc(F)c1	99.7% (active)

From PubChem BioAssay (NCI)
